Laboratory results: the supplement of paper PMC10338343
± gives the standard deviation.

What was measured:
[1] = tested on: MILI (PIWIL2) piRISC loaded with L1MC piRNA (26 nt); assay: pre-steady-state target cleavage rate (min^-1); guide: L1MC piRNA 5'p-UAACUAAAUACUAUGCAAGCUGUAGG; higher = faster piRNA-guided slicing of the target;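 also: 1 nM active piRISC with 0.1 nM target library at 33 °C single turnover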
Outline: (§1)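 The pre-steady-state cleavage rate was calculated from a burst-and-steady-state fit. Data came from Cleave-'n-Seq, in which […] transcribed, DNA-blocked target RNA library was mixed with 1 nM active affinity-purified piRISC carrying one synthetic guide, with or without 500 nM GTSF1 partner protein, in HEPES–potassium acetate buffer at 33 °C for 0–8 or 0–960 min. Uncleaved targets were sequenced and normalised to depth and to weakly complementary targets, three trials were pooled, and k3 was capped at 0.0001 min^-1.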

[2] = tested on: EfPiwi piRISC loaded with L1MC piRNA (26 nt); assay: pre-steady-state target cleavage rate (min^-1); auxiliary factor: 500 nM Ephydatia muelleri Gtsf1; guide: L1MC piRNA 5'p-UAACUAAAUACUAUGCAAGCUGUAGG; MIWI and MILI are mouse PIWI proteins and EfPiwi is from a freshwater sponge; tags in brackets are library labels; higher = faster piRNA-guided slicing of the target
Outline: as §1

[3] = auxiliary factor: 500 nM mouse GTSF1
[4] = auxiliary factor: none (no GTSF1)

Sequence | pre-steady-state target cleavage rate [1, 3] | pre-steady-state target cleavage rate [1, 4] | pre-steady-state target cleavage rate [2]
UCCUGCUUCAGCUUGCUUAGUAUUUAGUUA | 0.287 ± 0.011 | 0.00807 ± 0.0021 | 0.0238 ± 0.0068
UCCUGGAUCAGCUUGCAUAGUAUUAAGUUA | 0.262 ± 0.026 | 0.00729 ± 0.0019 | 0.0323 ± 0.0094
UCCUGGAACAGCUUGGAUAGUAAUUAGUUA | 0.21 ± 0.025 | 0.00493 ± 0.0022 | 0.00719 ± 0.0026
UCCUGGAUGAGCUCUGCAUAGUAUUUAGUUA | 0.171 ± 0.01 | 0.0111 ± 0.0033 | 0.00721 ± 0.0028
UCCUGGAACUGGUUGCAUAGUAUUUAGUUA | 0.202 ± 0.018 | 0.0046 ± 0.0029 | 0.02 ± 0.0073
UCCUGCUAGAGCUUGCUUAGUAUUUAGUUA | 0.162 ± 0.01 | 0.00643 ± 0.002 | 0.00554 ± 0.002
UCCUCCUACAGCUUGCAUAGUAUUUCGUUA | 0.243 ± 0.043 | 0.0033 ± 0.0031 | 0.00416 ± 0.0023
UCCUCCUACAGCUAGCAUAGUAAUUAGUUA | 0.159 ± 0.022 | 0.00372 ± 0.0022 | 0.00535 ± 0.002
UCCUGGAUCUGCUUGCAUAGUAUUUAGUAA | 0.22 ± 0.014 | 0.00457 ± 0.0021 | 0.1 ± 0.038
UCCUGGUACAGCUUGCAUAGUAUUUAGUUC [g2:g24:cont:t1C] | 0.3 ± 0.016 | 0.0117 ± 0.0049 | 0.0096 ± 0.0039
UCCUGGUACUGCUUGCAAAGUAUUUAGUUA | 0.0806 ± 0.01 | 0.00779 ± 0.0021 | 0.0752 ± 0.027
UCCUGGAUGAGGAUGCAUAGUAUUUAGUUA | 0.103 ± 0.017 | 0.00665 ± 0.0021 | 0.00336 ± 0.0024
UCCUGGUUCAGCUUGCAUAGUAAUUAGUUA | 0.235 ± 0.024 | 0.00723 ± 0.0031 | 0.0107 ± 0.0037
UCCUGGUACAGCUUGACAUAGUAUUUAGUUA | 0.231 ± 0.025 | 0.00764 ± 0.0035 | 0.0102 ± 0.003
UCCUGCUUCAGGUUGCAUAGUAUUUAGUUA | 0.235 ± 0.015 | 0.0111 ± 0.003 | 0.0664 ± 0.015
UCCUGCUUCAGCUUGCAUAGUAAUUAGUUA | 0.253 ± 0.022 | 0.00622 ± 0.0021 | 0.00863 ± 0.003
UCCUGGAUGAGCUUGCAUAGUAUUUAGUGA | 0.193 ± 0.025 | 0.00439 ± 0.003 | 0.00681 ± 0.0032
UCCUGGUACAGCUUGCAUAGUAUUUACGUUA | 0.227 ± 0.039 | 0.00544 ± 0.0036 | 0.00346 ± 0.0025
UCCUGGAACAGCUUGCAUAGUAUAUAGUUA | 0.296 ± 0.029 | 0.00847 ± 0.0025 | 0.00501 ± 0.0025
UCCUGGAACAGCUUGCAUGGUAUUUAGUUA | 0.283 ± 0.022 | 0.00826 ± 0.0025 | 0.0141 ± 0.0045
UCCUGGAUGUCCUUGCAUAGUAUUUAGUUUA | 0.104 ± 0.015 | 0.00891 ± 0.0035 | 0.00634 ± 0.003
UCCUGGAUCAGCAUUGCAUAGUAUUUAGUUA | 0.278 ± 0.024 | 0.0103 ± 0.0029 | 0.0605 ± 0.015
UCCUCCUACAGCUUGGAUAGUUUUUAGUUA | 0.0664 ± 0.0092 | 0.00384 ± 0.0019 | 0.0265 ± 0.007
UCCUGGAACAGCUCGCAUAGUAUUUAGUUA | 0.256 ± 0.012 | 0.00773 ± 0.0031 | 0.0171 ± 0.0048
UCCUGGUUCAGCUUGCAUACUAUUUAGUUA | 0.0631 ± 0.011 | 0.00505 ± 0.0024 | 0.00751 ± 0.0031
UCCUGGAACAGGUUGCAUUGUAUUUAGUUA | 0.157 ± 0.014 | 0.00837 ± 0.0019 | 0.00526 ± 0.0019

Sequence | pre-steady-state target cleavage rate [1, 3] | pre-steady-state target cleavage rate [1, 4] | pre-steady-state target cleavage rate [2]
UCCUGGAACAGCUUCGAUAGUAUUUAGUUA | 0.262 ± 0.015 | 0.00483 ± 0.0022 | 0.00251 ± 0.0023
UCCUGCUACUCGUUGCAUAGUAUUUAGUUA | 0.242 ± 0.014 | 0.0082 ± 0.0022 | 0.00936 ± 0.0038
UCCUGGUACAGCAUUGCAUAGUAUUUAGUUA | 0.257 ± 0.039 | 0.0159 ± 0.0049 | 0.0107 ± 0.004
UCCUGGAUCAGCUUGCAAACUAUUUAGUUA | 0.0267 ± 0.0067 | 0.00375 ± 0.0019 | 0.00476 ± 0.003
UCCUGGAUGUGCUUGCAUAGUAUAAAGUUA | 0.0611 ± 0.011 | 0.00318 ± 0.0025 | 0.00378 ± 0.0034
UCCUCCUACAGCUGCAUAGUAUUUAGUUA | 0.275 ± 0.018 | 0.00792 ± 0.0023 | 0.0884 ± 0.026
UCCUCCUACAGCUUGCAUAGUAAAUAGUUA | 0.201 ± 0.022 | 0.00285 ± 0.0028 | 0.00735 ± 0.0032
UCCUCCUACACCAUGCAUAGUAUUUAGUUA | 0.243 ± 0.019 | 0.00814 ± 0.0024 | 0.145 ± 0.05
UCCUGGAACAGCAUGCUUAGUAUUUAGUUA | 0.217 ± 0.019 | 0.005 ± 0.0026 | 0.00591 ± 0.0025
UCCUCCUACAGCUUGCUUAGUAAUUAGUUA | 0.24 ± 0.015 | 0.00424 ± 0.0021 | 0.0113 ± 0.0049
UCCUGGUACAGCGUGCAUAGUAUUUAGUUA | 0.225 ± 0.031 | 0.00988 ± 0.0044 | 0.0121 ± 0.004
UCCUGCUACACCUUGCAAAGUAUUUAGUUA | 0.106 ± 0.0086 | 0.00675 ± 0.0025 | 0.00571 ± 0.0021
UCCUGGAUCAGCUUGGAUAGUAUUUAGUAA | 0.166 ± 0.019 | 0.00324 ± 0.0026 | 0.00463 ± 0.0023
UCCUGCUACAGGUUGCAUAGUAUUUUGUUA | 0.165 ± 0.028 | 0.00477 ± 0.0031 | 0.0057 ± 0.0026
UCCUGCUACAGCUUGCAUAGUAUUAGUUA | 0.222 ± 0.026 | 0.0027 ± 0.0027 | 0.00404 ± 0.0022
UCCUGCUACAGCUUGGAUAGUAUAUAGUUA | 0.222 ± 0.026 | 0.00442 ± 0.0023 | 0.0128 ± 0.0037
UCCUGGAUCAGCUGUGCAUAGUAUUUAGUUA | 0.232 ± 0.017 | 0.0109 ± 0.0034 | 0.0791 ± 0.016
UCCUCCUACACCUUGGAUAGUAUUUAGUUA | 0.182 ± 0.026 | 0.00508 ± 0.0023 | 0.00658 ± 0.0029
UCCUGGUACAGCUUGCAUAGUAGUUAGUUA | 0.2 ± 0.034 | 0.00513 ± 0.0028 | 0.00515 ± 0.0021
UCCUCCUACAGCUAGCAUUGUAUUUAGUUA | 0.184 ± 0.013 | 0.00496 ± 0.0019 | 0.0127 ± 0.0042
UCCUGCUACAGCUUGCUUACUAUUUAGUUA | 0.114 ± 0.016 | 0.00371 ± 0.0023 | 0.0113 ± 0.005
UCCUGGAUCAGCUAGCAUAGUAUUUAGUAA | 0.219 ± 0.012 | 0.00665 ± 0.0023 | 0.00362 ± 0.0032
UCCUGGUACACGCUUGCAUAGUAUUUAGUUA | 0.167 ± 0.046 | 0.0158 ± 0.0071 | 0.00613 ± 0.0031
UCCUGGUAAGCUUGCAUAGUAUUUAGUUA | 0.273 ± 0.017 | 0.0137 ± 0.0032 | 0.0168 ± 0.0044
UCCUGGAACAGCUUGGAUAGUAUAUAGUUA | 0.215 ± 0.027 | 0.00403 ± 0.0027 | 0.00939 ± 0.0043
